91 molecules from PubChem BioAssay AID463173 (ICCB-Longwood Screening Facility, Harvard Medical School, 2010) can be followed below.

Out of some 52,000 compounds screened, about 1,700 (3.3%) were called active. The list comes from a sample in which actives are over-represented; it also holds similar structures and randomly drawn compounds. A number with no mark means an inactive call. No stated cut-off is given here; in the data, active means survival mostly below about 52% (no sharp cut-off); inactive means mostly above about 56%.

The subject of this test is Wild type. Briefly: growth inhibition of S. aureus wild type versus tarO mutant, primary screen, teichoic acid synthesis inhibitors, RN4220, OD600 (AID 463173). The note with it: S. aureus RN4220 wild type/DeltatarO growth, OD600, 18 h, hits give low values, screened at 18.75 µg/mL (by protocol).
Regarding `CN1CCc2nc3sc(C(=O)c4ccc5c(c4)OCO5)c(N)c3cc2C1`, the survival is 116%.

`CCOc1cc(Cn2c(-c3ccc(O)c(OCC)c3)nc3ccccc32)ccc1O`: the survival is 80%.

`Cc1ccc2nc(NC(=O)CSc3nccn3Cc3ccc(F)cc3)sc2c1`: the survival is 80%.

`Cc1nn2c(C)c(C(=O)NCc3cccc(Br)c3)cnc2c1-c1ccccc1`: the survival was 53%.

Consider `COc1ccc(N2CCN(CC(O)COc3c(OC)cccc3OC)CC2)cc1` (stereo unspecified), for which the survival is 81%.

`O=C(Cn1c(=O)n(-c2ccc(F)cc2)c(=O)c2sc3ccccc3c21)NC1CCCCC1`: the survival is 91%.

As for `COc1ccc(-c2c3c(=O)n(C)c(=O)n(C)c3c3n2-c2ccccc2NC3c2ccccc2OC)cc1` (stereo unspecified), the survival was 64%.

`CCN(CC)/C(=N/OCc1ccc(Cl)cc1Cl)c1nonc1N`: the survival was 100%.

As to `O=C(Nc1ccc(F)cc1)c1ccc(CN2CC(=O)N3CCCCC3C2=O)cc1` (stereo unspecified), the survival was -6% (active).

For `COc1cccc2cc(C(=O)Nc3ccc(CC(=O)O)cc3)c(=O)oc12`, the survival is 73%.

On to `CCN(C(=O)c1cc2c(Cl)nc3ccccc3c2s1)c1cccc(Cl)c1`, for which the survival is 76%.

Consider `COc1cc(OC)c(NC(=O)CN(C)S(=O)(=O)c2ccc3c(c2)CCCC(=O)N3)cc1Cl`, for which the survival was 1% (active).

Consider `CCOCCCn1c(SCC(=O)Nc2ccc(C)cc2)nc2ccccc2c1=O`, for which the survival was 83%.

As to `CCn1cc(S(=O)(=O)c2cccc(Cl)c2)c(=O)c2cc(F)c(N3CCC(C)CC3)cc21`, the survival is 57%.

Regarding `CCn1c(C(=O)NCc2ccccc2)cc2sc(Cl)cc21`, the survival is 2% (active).

Turning to `Cc1ccc(N2CC(NC(=O)Cc3cccs3)CC2=O)cc1` (stereo unspecified), the survival is 0% (active).

On to `Cc1ccccc1OCC(=O)Nc1ccc(-c2nc3ncccc3o2)cc1`, for which the survival is 69%.

For `Cc1ccccc1CN1CCN(CC(=O)NCc2ccccc2Cl)C1=O`, the survival was 77%.

For the molecule `Cc1ccc(C(=O)COC(=O)c2cc(-c3ccc(Cl)cc3)nc3ccccc23)cc1`, the survival was 117%.

On to `CCCN1CCN(C(=O)Cn2c(-c3cccs3)cc3cc(F)ccc32)CC1`, for which the survival was 85%.

Consider `Cc1ccc(C(=O)CSc2nc3cc(C(=O)NC4CCCC4)ccc3c(=O)n2CC2CCCO2)c(C)c1` (stereo unspecified), for which the survival was 63%.

In the case of `Cc1ccc(Nc2nc3ccccc3nc2-n2nc(C)cc2C)c(Cl)c1`, the survival is 88%.

Consider `CCOc1ccc(NC(=O)C(=O)NCCc2csc3nc(-c4ccccc4F)nn23)cc1`, for which the survival was -3% (active).

Regarding `COc1ccc(CCNc2nc3ccccc3c3nc(-c4cccc(C)c4)nn23)cc1OC`, the survival was 24%.

On to `CCCCCn1c(-c2ccc(OC)c(OC)c2)nc2ccccc21`, for which the survival is 1% (active).

On to `Cc1cc(N2CCN(C)CC2)nc2ccc(NC(=O)c3ccc(C(C)(C)C)cc3)cc12`, for which the survival is -20% (active).

For the molecule `Cc1c2cnn(CC(=O)O)c(=O)c2c(C)n1Cc1cccc(Cl)c1`, the survival is 80%.

`Cc1ccc(N2C(=O)CS(=O)(=O)C23C(=O)N(Cc2cccc(F)c2)c2ccccc23)cc1Cl` (stereo unspecified): the survival is 75%.

`COC(=O)c1cc2sc(C)cc2n1Cc1ccc(Br)cc1F`: the survival was 76%.

For the molecule `CC(=O)Nc1ccc(NC(=O)CSc2nc3ccccc3nc2N2CCCCC2)cc1`, the survival was 90%.

Turning to `CCC1CCCCN1C(=O)CSc1nc(-c2ccc(OC)cc2)cc(C(F)(F)F)n1` (stereo unspecified), the survival was -6% (active).

As for `CCCCNc1nc2c(c(=O)n(Cc3ccccc3)c(=O)n2C)n1C`, the survival is 67%.

For `COc1ccc(C)cc1NC(=O)NCc1cccn1Cc1ccccc1`, the survival is 98%.

As for `CC1(C(=O)O)CCC(C(=O)N2CCCCC2)C1(C)C` (stereo unspecified), the survival was 106%.

For the molecule `O=C(Nc1nnc(S(=O)(=O)N2CCc3ccccc32)s1)c1cccc(Cl)c1`, the survival is 12% (active).

`Cc1ccc(CN2CCC(CNC(=O)Nc3cccc(Cl)c3C)C2)cc1` (stereo unspecified): the survival was 88%.

Consider `Cc1cc(NC(=O)c2cccs2)cc(-c2nc3cc(Cl)ccc3o2)c1O`, for which the survival is 87%.

On to `COc1ccc(OC)c(CCNC(=O)c2cc3cccc4c3n2CCS4)c1`, for which the survival is 71%.

Regarding `O=C(CSc1nc2c([nH]c3ccccc32)c(=O)n1-c1ccccc1)NCc1ccc(F)cc1`, the survival was 87%.

Take `CCCCn1cnc2cc(NCc3ccccc3Cl)ccc21`: the survival is -16% (active).

As for `CC(=O)c1ccc(NC(=O)Cn2ncc3c(C)n(Cc4ccc(F)cc4)c(C)c3c2=O)cc1`, the survival was 74%.

On to `COc1cc(C2Nc3ccccc3-c3cc(C)nn32)ccc1O` (stereo unspecified), for which the survival was 139%.

On to `CCOc1ccc(CCNC(=O)c2c(C)oc3ncn(C)c(=O)c23)cc1`, for which the survival is 82%.

Regarding `Cc1ccccc1C(=O)Nc1c(C)nc(Nc2ccccc2)nc1Nc1ccccc1`, the survival is 94%.

As for `CN1C=CC=C/C1=C1\SC(=S)N(C2CCCCC2)C1=O`, the survival was 120%.

With `COc1ccc(-n2ccnc(NCc3ccc(Cl)cc3)c2=O)cc1`, the survival was 0% (active).

Regarding `CCOC(=O)c1[nH]c(C)c(CCC(=O)Nc2c(C)cc(C)cc2C)c1C`, the survival was 127%.

For `CN1C(=O)Cc2cc(S(=O)(=O)CCC(=O)N3CCN(c4cccc(Cl)c4)CC3)ccc21`, the survival was 83%.

In the case of `CC(=O)NCCc1nc2ccccc2n1CCCCOc1ccc(Cl)cc1`, the survival was 95%.

Regarding `CCOc1ccccc1NC(=O)N(Cc1ccc(C)o1)C1CCN(C(C)=O)CC1`, the survival is 75%.

Regarding `O=C(CCc1ccccc1)Nc1ccccc1`, the survival was 105%.

In the case of `COc1ccccc1N1CCN(C(=O)CCn2cnc3onc(-c4ccc(F)cc4)c3c2=O)CC1`, the survival is 87%.

Take `CCn1nnc2cc(C(=O)Nc3cccc(Cl)c3)ccc21`: the survival was 87%.

Consider `Cc1cc(C)cc(NC(=O)C2CCN(S(=O)(=O)c3cn(C)cn3)CC2)c1`, for which the survival was 73%.

For the molecule `COc1ccc(-c2cc(C(F)(F)F)nc(SCCC(=O)Nc3cccc(O)c3)n2)cc1`, the survival is 80%.

For the molecule `Cc1ccc(NC(=O)c2cc(S(=O)(=O)NCCC3=CCCCC3)ccc2F)cc1F`, the survival was 82%.

In the case of `O=C(Nc1nnc(C2CCCC2)s1)C1CC1`, the survival is 105%.

On to `COC(=O)c1ccccc1NC(=O)Cn1nc(C(F)(F)F)c2c1CCCC2`, for which the survival is -5% (active).

On to `COc1ccc(C(CC(=O)Nc2ccc(C)c(C)c2)N2Cc3ccccc3C2=O)cc1OC` (stereo unspecified), for which the survival was 66%.

Regarding `Fc1ccc(Nc2ncnc3onc(-c4ccc(Cl)cc4)c23)cc1Cl`, the survival is 71%.

Take `CCOc1ccc(CCNC(=O)Cn2nnc(-c3ccccc3)n2)cc1OCC`: the survival was 98%.

For the molecule `Fc1ccccc1Nc1c2c(nc3ccccc13)CCC2`, the survival is 102%.

For the molecule `Cc1ccccc1CN1CCCN(CC(=O)Nc2c(C)cccc2C)S1(=O)=O`, the survival was 66%.

`Cc1sc(-n2cccc2)c(C(C)NC(=O)Nc2ccccc2Cl)c1C` (stereo unspecified): the survival is 77%.

Consider `Cc1cccc(NC(=O)CSc2nc3ccccc3nc2N2CCOCC2)c1C`, for which the survival was 65%.

For the molecule `COc1cc(NC(=O)CC(C)S(=O)(=O)c2ccc3c(c2)CCN3C(C)=O)cc(OC)c1OC` (stereo unspecified), the survival is 76%.

Take `O=C(Nc1ccc(F)c(F)c1)c1cc(S(=O)(=O)NC2CCCCCC2)ccc1F`: the survival was 53%.

Regarding `CCCCN(C)CCNC(=O)c1cc(-c2ccc(Cl)s2)nc2ccccc12`, the survival is 82%.

With `Cc1cccc(Nc2sc(C(=O)c3ccc(Cl)cc3)c(N)c2C(N)=O)c1`, the survival is 45%.

As for `COC(=O)c1cccc(NC(=O)c2nsc3ccccc23)c1`, the survival is 0% (active).

For `CC(C)(C)c1ccc(C(=O)Nc2cc(-c3nc4ccccc4o3)ccc2Cl)cc1`, the survival is 2% (active).

With `COc1ccc(CNC(=O)c2cccn2-c2nnc(N3CCCC3)s2)c(OC)c1`, the survival is 81%.

On to `CCOC(=O)C1CCN(C(=O)c2ccc(C)cc2)CC1`, for which the survival is 93%.

Regarding `Cc1ccc(NC(=O)CSc2nc3n[nH]c(C)c3c(=N)n2-c2cccc(C)c2)cc1`, the survival is -6% (active).

For `Clc1ccccc1CSc1nnc(C2CCNCC2)o1`, the survival is 95%.

Regarding `CCOc1ccccc1NC(=O)Cc1coc2c(C)c(C)ccc12`, the survival was 114%.

As to `COc1cc(Cl)c(C)cc1NC(=O)c1nn(-c2ccc(C)cc2)c(=O)n(C)c1=O`, the survival was 66%.

Take `Cc1ccc2nc(N3CCN(c4cccc(Cl)c4)CC3)c3nnnn3c2c1`: the survival is 72%.

Consider `CCCCCSc1nc2sc3c(c2c(=O)n1-c1ccccc1)CCN(C(C)=O)C3`, for which the survival is 58%.

Turning to `COCc1nc2ccccc2n1CCOc1cccc(C)c1`, the survival is 53%.

In the case of `CCOc1cc(CNC(=O)c2ccc(Cn3c(=O)c4cccn4c4cccnc43)cc2)ccc1OC`, the survival is 86%.

For `CCCC(C(=O)Nc1cc(C)c(Cl)cc1OC)N1Cc2ccccc2C1=O` (stereo unspecified), the survival is 71%.

Regarding `CCC(=O)C1=C(c2ccc(C)cc2)N(C(=O)CC)n2c(nnc2C2CCCCC2)S1`, the survival was 76%.

Regarding `CC(C)N(Cc1nc(-c2ccc(Cl)cc2)no1)C(=O)c1ccco1`, the survival was 76%.

For `O=C(NCc1ccc(F)cc1Cl)c1ccc(CSCc2ccccc2Cl)o1`, the survival was 53%.

Consider `O=C(Nc1ccccc1)NC1(C(=O)Nc2ccc(-n3cnnn3)cc2)CCCCC1`, for which the survival was 123%.

On to `CCCCN(C)CCCNC(=O)c1cc(-c2ccc(Br)s2)nc2ccccc12`, for which the survival was 26% (active).

With `Cc1oc(-c2ccc(C(=O)NCCCOC(C)C)cc2)nc1CS(=O)(=O)c1ccccc1`, the survival is -6% (active).

For `Cc1ccc(NC(=O)c2cc(S(=O)(=O)NC3CCCCC3)ccc2F)cc1Cl`, the survival is -6% (active).

Take `CC1(C)C(=O)NC(=O)N1CN1C(=O)NC(=O)C1(C)C`: the survival is 111%.

For the molecule `O=C(Cn1c(=O)c2ccccc2n(CC(=O)Nc2ccc(F)cc2)c1=O)NCCc1ccccc1`, the survival was 127%.
